Results on 50 molecules are retold here after the supplement of paper PMC6135742.

Structures can show the parent of a compound that is named as a salt. ± gives the standard deviation of the averaged measurements. Over roughly 2,600 compounds, “total cell number (DAPI+ nuclei) relative to DMSO vehicle control” has its median near -1.4; the lowest 2% begin near -23. Shown is part of a subset that was picked to be rich in the lowest values.

This experiment deals with jimpy (Plp1 jimpy) mouse iPSC-derived oligodendrocyte progenitor cells. The experiment is described as follows: total cell number (DAPI+ nuclei) relative to DMSO vehicle control (SDs above negative control mean); higher = more surviving cells. As to conditions: 10 µM; 3 days. The protocol: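 Primary phenotypic screen of >3,000 bioactive compounds (Selleck L1700 and Sigma LO1280 libraries) at a single dose of 10 µM. Compounds were added to jimpy (Plp1 mutant) mouse iPSC-derived OPCs at the start of thyroid hormone-induced oligodendrocyte differentiation, one well per compound in 384-well plates. After 3 days cells were stained for MBP, Sox10 and DAPI and imaged with an Operetta system. MBP+ oligodendrocyte number and total cell number were expressed as the number of SDs above the mean of the DMSO negative control on the same plate (n=16 control wells per plate). Hits were defined as >=4 SD for oligodendrocytes and >=2 SD for total cells.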
Turning to `Cc1c(C(=O)N2CCOc3ccc(-c4ccc(N)nc4)cc3C2)ccc(S(C)(=O)=O)c1F`, the total cell number was -3.21.
With `NOCC(=O)O` [O-(Carboxymethyl)hydroxylamine hemihydrochloride] the figure was 1.52; with `N#Cc1c(O)c2c(-c3ccc(-c4ccccc4O)cc3)csc2[nH]c1=O`, 0.298; with `c1coc(CNc2ncnc3[nH]cnc23)c1` [Kinetin], 0.658.
Regarding `COc1cc(/C=C(\C#N)C(=O)Nc2nnc(C(F)(F)F)s2)ccc1OCc1ccc(C(F)(F)F)cc1C(F)(F)F`, the total cell number is -0.657.
The same measure for `Cc1cc(/C=C/C#N)cc(C)c1Nc1ccnc(Nc2ccc(C#N)cc2)n1` [Rilpivirine]: -9.09.
On to `Oc1ccc(/C=C/c2cc(O)cc(O)c2)cc1` [Resveratrol], for which the total cell number was -2.54 ± 1.
The same measure for `CCN(c1nc(N)c(C(=O)NC(=N)N)nc1Cl)C(C)C` [5-(N-Ethyl-N-isopropyl)amiloride]: -4.19; for `O=c1cc[nH]c(=S)[nH]1` [2-Thiouracil]: -0.0444; for `CS(=O)(=O)c1ccc(C(=O)Nc2ccc(Cl)c(-c3ccccn3)c2)c(Cl)c1` [Vismodegib (GDC-0449)]: -1.63.
Take `CNC(=O)Nc1ccc(-c2nc(N3CC4CCC(C3)O4)c3cnn(C4CCC5(CC4)OCCO5)c3n2)cc1`: the total cell number is -8.93.
In turn, `COc1ccccc1N1CCN(CCCNc2c(C)c(=O)n(C)c(=O)n2C)CC1` [Urapidil, 5-Methyl-] showed a total cell number of -1.49.
For `CCCCCCCCCCCCCCCCCCOP(=O)([O-])OC1CC[N+](C)(C)CC1` [Perifosine], the total cell number is -0.796.
The same measure for `CN(C)CC(c1ccc(O)cc1)C1(O)CCCCC1` (stereo not given) [Desvenlafaxine Succinate]: -3.69.
With `CN(C)CC(c1ccc(O)cc1)C1(O)CCCCC1` (stereo not given) [Desvenlafaxine] the figure was -0.735; with `Oc1ccccc1O` [Pyrocatechol], -10.2.
The same measure for `Nc1cc(=O)[nH]c(N)n1` [2,4-Diamino-6-pyrimidinone]: -1.65; for `CC(C)(O)CC[C@@H](O)[C@](C)(O)[C@H]1CC[C@@]2(O)C3=CC(=O)[C@@H]4C[C@@H](O)[C@@H](O)C[C@]4(C)[C@H]3CC[C@]12C` [20-Hydroxyecdysone]: -0.544; for `CC(S)C(=O)NCC(=O)O` (stereo not given) [Tiopronin]: -2.65.
As for `C=C(C)[C@@H]1CC=C(C(=O)O)CC1` [(-)-Perillic acid], the total cell number was -1.68.
With `CN(C)c1ccc(-c2nc3ncc(Cl)c(N4CCN(CC(=O)Nc5nccs5)CC4)c3[nH]2)cc1` the figure was 1.85.
With `O=C1CCC(N2C(=O)c3ccccc3C2=O)C(=O)N1` (racemic) [(±)-Thalidomide] the figure was -2.18; with `O=C1CCC[C@@H]2[C@H]3CCC[N+]4([O-])CCC[C@@H](CN12)[C@@H]34` (stereo not given in full) [Oxymatrine], -0.222.
The same measure for `COc1cc2c(Nc3ccc(NC(=O)c4ccccc4)cc3)ncnc2cc1OCCCN1CCOCC1`: -26.6.
`C#Cc1cccc(Nc2ncnc3cc(OC)c(OCCCCCCC(=O)NO)cc23)c1` had a total cell number of -18.7.
With `COc1cc2c(N3CCN(C(=O)Nc4ccc(OC(C)C)cc4)CC3)ncnc2cc1OCCCN1CCCCC1` [Tandutinib (MLN518)] the figure was -10.3; with `CCOC(=O)[C@@H](N)Cc1ccc(O)c(O)c1` [L-Dopa ethyl ester], -2.07.
With `COC1=C2C[C@@H](C)C[C@H](OC)[C@H](O)[C@@H](C)/C=C(\C)[C@H](OC(N)=O)[C@@H](OC)/C=C\C=C(/C)C(=O)NC(=CC1=O)C2=O` [Geldanamycin] the figure was -12.3.
With `C=CCNC1=C2C[C@@H](C)C[C@H](OC)[C@H](O)[C@@H](C)/C=C(\C)[C@H](OC(N)=O)[C@@H](OC)/C=C\C=C(/C)C(=O)NC(=CC1=O)C2=O` [17-AAG (Tanespimycin)] the figure was -25; with `CO[C@H]1/C=C\C=C(/C)C(=O)NC2=CC(=O)C(NCCN(C)C)=C(C[C@@H](C)C[C@H](OC)[C@H](O)[C@@H](C)/C=C(\C)[C@@H]1OC(N)=O)C2=O` [17-DMAG (Alvespimycin) HCl], -26.5.
In the case of `CN(NC(=O)CC(=O)NN(C)C(=S)c1ccccc1)C(=S)c1ccccc1` [Elesclomol (STA-4783)], the total cell number is -1.04.
Take `CCC(C)(Oc1ccc(C2(c3ccc(OC(C)(CC)C(=O)O)cc3)CCCCC2)cc1)C(=O)O` (stereo not given) [Clinofibrate]: the total cell number turned out to be 1.25.
Take `N[C@H]1C[C@@H]1c1ccc(-c2cccc(O)c2)cc1`: the total cell number was -3.31.
With `Cc1ccc(C(=O)Cn2c3c(sc2=N)CCCC3)cc1` [Pifithrin-? (PFT?)] the figure was 1.69.
With `OC[C@H]1O[C@@H](n2cnc3c(N[C@H]4CCC[C@@H]4O)ncnc32)[C@H](O)[C@@H]1O` the figure was 0.458.
The same measure for `CC(Cc1ccc(O)c(O)c1)(NN)C(=O)O` (stereo not drawn) [S-(-)-Carbidopa]: -1.61; for `Cc1cc(Cn2cnc3c2C[C@@H](C(=O)O)N(C(=O)C(c2ccccc2)c2ccccc2)C3)ccc1N`: -6.04.
In turn, `O=C(Nc1ccccc1-c1cn2c(CN3CCNCC3)csc2n1)c1cnc2ccccc2n1` yielded a total cell number of -27.8.
Take `C=C1C[C@@]23CC[C@H]4[C@@](C)(CCC[C@@]4(C)C(=O)O)[C@@H]2CC[C@]1(O)C3` [Steviol]: the total cell number is -0.619.
In the case of `CC(C)c1cc(-c2n[nH]c(=O)n2-c2ccc3c(ccn3C)c2)c(O)cc1O` [Ganetespib (STA-9090)], the total cell number is -25.4.
`Cc1cc(NC(=O)Nc2ccc3c(ccn3C)c2)sn1` came in with a total cell number of -1.4.
The same measure for `CN(C[C@@H]1COCCO1)S(=O)(=O)Nc1ccc2ccc3ncc(-c4cnn(C)c4)cc3c(=O)c2c1`: -9.05; for `Cc1ccc(C(=O)N(CCCN)[C@@H](c2nc3cc(Cl)ccc3c(=O)n2Cc2ccccc2)C(C)C)cc1`: -27.5.
With `Cc1ccc(C(=O)N(CCCN)[C@@H](c2oc3cc(Cl)ccc3c(=O)c2Cc2ccccc2)C(C)C)cc1` the figure was -15.1.
`CNC(=O)CN(CCN(CCN(CC(=O)[O-])CC(=O)NC)CC(=O)[O-])CC(=O)[O-].[Gd+3]` [Gadodiamide] showed a total cell number of -14.9.
With `C=CCNC(N)=S` [Allylthiourea] the figure was 6.27; with `CCc1ccc(OCc2ccccc2C(=O)Nc2ccc3nc(C)cc(N)c3c2)cc1`, -12.5.
`COc1cc(OC)c(NC(=O)Nc2cc(C)on2)cc1Cl` returned a total cell number of -0.876.
`COc1cc2nccc(Oc3ccc(NC(=O)Nc4cc(C)on4)c(Cl)c3)c2cc1OC` [Tivozanib (AV-951)] showed a total cell number of -23.5.
The same measure for `COc1cc2nccc(Oc3ccc(NC(=O)NC4CC4)c(Cl)c3)c2cc1C(N)=O` [Lenvatinib (E7080)]: -9.34.
